PubChem BioAssay (NCATS)
Results filed as inconclusive are left out. Calls of active or inactive are those of the source. Unless noted, calls come from the whole dose curve; as a rule, active = well fitted curve in the direction sought with a large enough effect; inconclusive = small, poorly fitted or top-dose-only effect, or another doubt; inactive = no such curve, though single readings can be large; an effect the other way counts as inactive or inconclusive.

Key:
[1] = P-glycoprotein substrates identified in KB-8-5-11 adenocarcinoma cell line, qHTS therapeutic library screen (AID 1346987); note: nearly all actives have a fitted effect of over 65% in size
Method in brief: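 Luminescence from CellTiter-Glo, read 5 min after addition, quantified survival of KB-8-5-11 (P-gp-overexpressing) cells exposed to compounds for 72 h. AC50 was derived from concentration-response curves.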

[2] = NS1 protein of Zika virus - qHTS assay to identify small molecule inhibitors in human HEK 293 cells (AID 1347053); note: series mostly up to about 46 µM; nearly all actives have a fitted effect of over 55% in size
Method in brief: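 Compound-treated (1 h pre-infection) HEK 293 cells infected with ZIKV MR766, MOI = 0.5; after 24 h at 37 C, NS1 read by TR-FRET; data normalized to uninfected and infected controls.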

[3] = Natriuretic polypeptide receptor (hNpr1) antagonism - Pilot counterscreen GloSensor control cell line (AID 1347045; calls by dose curve; note: series mostly up to about 38 µM)
Method in brief: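 Cells were first seeded and incubated overnight at 37C, then loaded with 2% GloSensor substrate for 2 h. Compounds were added for 30 min at room temperature, followed by a baseline read, 50 uM SNP and a final read after 20 min.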

[4] = target: Atrial natriuretic peptide receptor 2 (Homo sapiens) (UniProt P20594); test: Natriuretic polypeptide receptor (hNpr2) antagonism - Pilot subtype selectivity assay (AID 1347050; calls by dose curve)
Method in brief: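 Antagonist mode: compounds (LOPAC1280, seven 1:5 dilutions) added 30 min before 1 nM hNppC stimulation of hNpr2-HEK293 cGMP-sensor cells; luminescence read before and 20 min after agonist at ambient temperature.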

[5] = target: Atrial natriuretic peptide receptor 1 (Homo sapiens) (UniProt P16066); test: Natriuretic polypeptide receptor (hNpr1) antagonism - Pilot screen (AID 1347049; calls by dose curve;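 note: HEK293 cells with hNpr1 and GloSensor cGMP luciferase stimulated by 0.1 nM hNppA; agonist-evoked cGMP luminescence read 20 min after hNppA addition; series mostly up to about 58 µM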)
Method in brief: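 Receptor antagonism read as cGMP-dependent luminescence in hNpr1/pGS-40F HEK293 cells: pre-read after 30 min compound exposure, post-read 20 min after hNppA agonist at 0.1 nM final, all at room temperature, protected from light; A-71915 titration as control.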

[6] = target: Tyrosine-protein phosphatase non-receptor type substrate 1 (Homo sapiens) + Leukocyte surface antigen CD47 (Homo sapiens) (UniProt P78324+Q08722); test: CD47-SIRPalpha protein protein interaction - LANCE assay qHTS validation (AID 1347057; active = well fitted curve in the direction sought with a large enough effect in the signal ratio, with a control signal flat, not every such curve was filed as active; the % refers to the signal ratio; note: series mostly up to about 38 µM)
Method in brief: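 Inhibition of soluble CD47/SIRPalpha ectodomain association by titrated compounds, measured as 665/615 nm time-resolved FRET ratio after sequential 30 min room-temperature incubations.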

Measured: Potency

Tyrosine-protein phosphatase non-receptor type substrate 1 (Homo sapiens) + Leukocyte surface antigen CD47 (Homo sapiens), sequence (P78324 whole entry, looked up, the tested form may be a part): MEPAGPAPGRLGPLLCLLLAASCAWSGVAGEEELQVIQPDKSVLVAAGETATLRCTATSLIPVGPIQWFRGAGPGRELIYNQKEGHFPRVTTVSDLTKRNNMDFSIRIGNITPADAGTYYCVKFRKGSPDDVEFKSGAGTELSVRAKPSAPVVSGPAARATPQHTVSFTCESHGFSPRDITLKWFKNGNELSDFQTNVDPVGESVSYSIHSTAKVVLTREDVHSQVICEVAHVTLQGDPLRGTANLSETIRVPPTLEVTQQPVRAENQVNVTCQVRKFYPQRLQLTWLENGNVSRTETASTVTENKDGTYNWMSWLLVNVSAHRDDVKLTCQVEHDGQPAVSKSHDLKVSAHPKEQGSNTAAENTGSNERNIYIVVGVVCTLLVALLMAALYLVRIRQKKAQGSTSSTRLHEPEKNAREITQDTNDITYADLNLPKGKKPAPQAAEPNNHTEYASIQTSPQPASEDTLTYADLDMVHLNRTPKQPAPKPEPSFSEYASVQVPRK
Tyrosine-protein phosphatase non-receptor type substrate 1 (Homo sapiens) + Leukocyte surface antigen CD47 (Homo sapiens), sequence (Q08722 whole entry, looked up, the tested form may be a part): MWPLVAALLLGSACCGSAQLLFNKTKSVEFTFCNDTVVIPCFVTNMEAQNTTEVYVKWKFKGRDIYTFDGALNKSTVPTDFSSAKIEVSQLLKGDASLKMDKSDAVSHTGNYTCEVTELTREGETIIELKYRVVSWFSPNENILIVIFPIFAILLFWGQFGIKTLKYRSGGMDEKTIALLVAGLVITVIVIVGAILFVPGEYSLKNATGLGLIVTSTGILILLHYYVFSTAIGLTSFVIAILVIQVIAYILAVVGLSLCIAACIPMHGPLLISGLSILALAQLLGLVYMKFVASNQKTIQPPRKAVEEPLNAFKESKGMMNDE
Atrial natriuretic peptide receptor 2 (Homo sapiens), sequence (P20594 whole entry, looked up): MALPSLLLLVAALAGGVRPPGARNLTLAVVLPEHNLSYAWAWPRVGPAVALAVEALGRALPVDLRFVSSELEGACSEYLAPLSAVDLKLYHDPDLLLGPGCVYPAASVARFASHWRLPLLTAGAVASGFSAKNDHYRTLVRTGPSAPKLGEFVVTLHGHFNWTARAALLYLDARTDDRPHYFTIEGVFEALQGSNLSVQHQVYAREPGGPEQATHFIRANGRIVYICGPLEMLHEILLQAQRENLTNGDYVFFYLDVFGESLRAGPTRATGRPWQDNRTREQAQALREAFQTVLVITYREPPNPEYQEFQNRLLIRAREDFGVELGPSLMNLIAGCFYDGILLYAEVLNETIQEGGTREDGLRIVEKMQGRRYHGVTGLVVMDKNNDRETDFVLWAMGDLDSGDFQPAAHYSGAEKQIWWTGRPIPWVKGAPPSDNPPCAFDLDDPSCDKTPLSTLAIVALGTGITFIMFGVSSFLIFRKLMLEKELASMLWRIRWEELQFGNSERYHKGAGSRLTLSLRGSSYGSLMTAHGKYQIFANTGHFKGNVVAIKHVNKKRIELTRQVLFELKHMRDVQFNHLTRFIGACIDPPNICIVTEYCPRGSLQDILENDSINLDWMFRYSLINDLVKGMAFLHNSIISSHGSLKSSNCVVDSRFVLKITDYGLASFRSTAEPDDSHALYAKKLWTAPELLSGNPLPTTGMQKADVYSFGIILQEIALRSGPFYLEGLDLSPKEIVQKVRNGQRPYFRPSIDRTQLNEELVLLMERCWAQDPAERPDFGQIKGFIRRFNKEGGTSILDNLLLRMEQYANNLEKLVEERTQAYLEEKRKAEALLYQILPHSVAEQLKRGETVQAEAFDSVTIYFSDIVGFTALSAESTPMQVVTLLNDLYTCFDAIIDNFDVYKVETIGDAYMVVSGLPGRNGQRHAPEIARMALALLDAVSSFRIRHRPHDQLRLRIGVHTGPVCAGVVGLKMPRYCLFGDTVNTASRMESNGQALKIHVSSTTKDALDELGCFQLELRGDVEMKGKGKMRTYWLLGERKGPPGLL
Atrial natriuretic peptide receptor 1 (Homo sapiens), sequence (P16066 whole entry, looked up): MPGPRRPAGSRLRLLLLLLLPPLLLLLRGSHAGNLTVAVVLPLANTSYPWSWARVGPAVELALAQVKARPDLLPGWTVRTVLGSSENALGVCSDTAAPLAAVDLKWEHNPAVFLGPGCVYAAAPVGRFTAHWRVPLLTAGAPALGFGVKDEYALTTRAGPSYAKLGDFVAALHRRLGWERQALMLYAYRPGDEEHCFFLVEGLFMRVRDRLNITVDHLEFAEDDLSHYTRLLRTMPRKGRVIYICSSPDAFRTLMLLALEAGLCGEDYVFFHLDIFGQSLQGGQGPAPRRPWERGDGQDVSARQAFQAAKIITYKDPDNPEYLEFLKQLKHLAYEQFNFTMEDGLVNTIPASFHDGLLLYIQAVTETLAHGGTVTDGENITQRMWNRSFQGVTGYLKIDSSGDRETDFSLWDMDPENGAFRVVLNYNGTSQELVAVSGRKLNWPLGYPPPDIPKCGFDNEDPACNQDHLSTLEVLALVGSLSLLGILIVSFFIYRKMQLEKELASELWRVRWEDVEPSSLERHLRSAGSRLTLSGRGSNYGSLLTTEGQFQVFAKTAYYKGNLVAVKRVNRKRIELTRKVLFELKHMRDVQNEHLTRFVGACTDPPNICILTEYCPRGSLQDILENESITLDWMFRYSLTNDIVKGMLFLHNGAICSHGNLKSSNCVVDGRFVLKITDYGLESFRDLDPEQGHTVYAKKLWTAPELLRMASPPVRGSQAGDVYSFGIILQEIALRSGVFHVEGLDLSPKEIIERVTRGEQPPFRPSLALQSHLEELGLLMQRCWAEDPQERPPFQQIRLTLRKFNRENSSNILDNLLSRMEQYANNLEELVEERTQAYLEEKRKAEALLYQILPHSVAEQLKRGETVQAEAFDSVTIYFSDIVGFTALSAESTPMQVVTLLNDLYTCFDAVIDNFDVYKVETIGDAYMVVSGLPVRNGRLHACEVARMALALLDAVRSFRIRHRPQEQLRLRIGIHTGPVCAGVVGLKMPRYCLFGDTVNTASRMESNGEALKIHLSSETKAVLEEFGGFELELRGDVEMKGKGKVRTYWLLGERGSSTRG

NCCO
inactive: [1] | [2]

CCCOC(=O)c1ccc(O)cc1
inactive: [1] | [2]

CCNC(=O)[C@H]1O[C@@H](n2cnc3c(N)nc(NCCc4ccc(CCC(=O)O)cc4)nc32)[C@H](O)[C@@H]1O
inactive: [1] | [3] | [4]

CC(C(=O)O)c1ccc2c(c1)[nH]c1ccc(Cl)cc12 (stereo not drawn)
inactive: [1] | [2]

O=C(O)[C@H](O)[C@@H](O)[C@H](O)[C@H](O)CO
inactive: [1]

COc1cc(NC(C)CCCN)c2ncccc2c1 (stereo not drawn)
inactive: [1] | [2]

CN(C)[C@@H]1C(=O)C(C(=O)NCN2CCCC2)=C(O)[C@@]2(O)C(=O)C3=C(O)c4c(O)cccc4[C@@](C)(O)C3C[C@@H]12 (stereo partly drawn)
inactive: [1] | [2]

C=CCN1C(=O)C(CC(C)C)NC1=S (stereo not drawn)
inactive: [1]

OC[C@H]1O[C@@H](n2cnc3c(NC4CCCC4)ncnc32)[C@H](O)[C@@H]1O
not listed: [1]
inactive: all other assays above

CNc1ncnc2c1ncn2[C@@H]1O[C@H](CO)[C@@H](O)[C@H]1O
not listed: [1]
inactive: all other assays above

CSc1nc(N)c2ncn([C@@H]3O[C@H](COP(=O)(O)OP(=O)(O)OP(=O)(O)O)[C@@H](O)[C@H]3O)c2n1
not listed: [1]
inactive: all other assays above

Oc1ccc(C2CNCc3sccc32)cc1O (stereo not drawn)
not listed: [1]
inactive: all other assays above

CCCn1c(=O)c2[nH]c(-c3ccc(OCC(=O)NCCN)cc3)nc2n(CCC)c1=O
inactive: [3] | [5] | [4]

O=C(O)c1cc(=O)c2c(Cl)cc(Cl)cc2[nH]1
not listed: [1]
inactive: all other assays above
